This passage reports growth results from PubChem BioAssay (NCI).

Compounds without any hit were thinned out: in the full panel of roughly 83,000, 20% have a hit.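 How to read the values: 0–100, growth inhibition (40 = 60% inhibited); 0, no net growth; -100 to 0, cell death (-40 = 40% of starting cells died; -100 = all dead).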 Unmarked numbers belong to inactive results. Active and inactive are the calls of the source. How the source made its calls: active means growth percent below 10; inactive means the rest.

Common to all, as to assay: NCI-60 one-dose screen, 48 h (100 = growth as untreated, 0 = no growth, -100 = all killed)
Common to all, as to conditions: 10 µM unless noted

Experiment [1] deals with SK-MEL-2 melanoma.
Experiment [2] has as its system EKVX NSCLC.
In experiment [3] the test system is SN12C renal.
Experiment [4] deals with UO-31 renal.
Experiment [5] relates to TK-10 renal.
The subject of experiment [6] is ACHN renal.
In experiment [7] the test system is CAKI-1 renal.
For experiment [8], the system named is A498 renal.
Experiment [9] deals with MOLT-4 leukemia.

`COc1cc(-c2nn(C(C)(C)C)cc2-c2ccnc(NCCCNS(=O)(=O)c3ccc(Cl)cc3)n2)ccc1Cl`: the growth in [1] is 82.5%; in [2] it was 31.3%; in experiment [3] it was 46%; in [4] it was 32.7%; in experiment [5], 66.1%; in experiment [6], 64.1%. Further, the growth in experiment [7] is 17.7%; in experiment [8], 49.4%; in experiment [9], 31%.

Consider `C#CCOc1ccc(/C=N\Nc2nc(-c3ccc(C)cc3)cs2)cc1OC`, for which the growth in experiment [1] is 96.1%; in [2], 65.3%; in [3], 89.2%; in [4], 78.3%; in experiment [5], 166%; in experiment [6], 103%. Also, the growth is 115% in experiment [7], 81.2% in experiment [8] and 79.5% in experiment [9].

Turning to `COc1cc(-c2nc(-c3ccccc3)[nH]c2-c2ccnc(NCCCNS(=O)(=O)c3cccc(F)c3)n2)ccc1Cl`, the growth in experiment [1] is 43.5%; in experiment [2], 54.3%; in experiment [3] it was 57.7%; in [4], 35.9%; in experiment [5], 72.3%; in [6], 32.8%. The growth is 42.9% in experiment [7], 70.4% in [8] and 19.6% in [9].

As to `CC(=O)Nc1cccc(Nc2nc(N[C@H](C)c3ccccc3)c3ccccc3n2)c1`, the growth in [1] is 73.6%; in experiment [2], 52%; in experiment [3], 53.9%; in experiment [4] it was 40.5%; in experiment [5], 68.1%; in experiment [6] it was 77.9%. For the same compound, the growth in [7] was 35.8%; in [8], 22.8%; in experiment [9], 16.8%.

As for `O=C(Nc1ccc(N=Cc2c(O)[nH]c3ccccc23)cc1)Nc1nccs1`, the growth in experiment [1] is 62.1%; in experiment [2], 34.6%; in experiment [3], 68%; in experiment [4], 48.4%; in experiment [5], 75.7%; in experiment [6], 40.7%. Further, the growth in experiment [7] is 32.9%; in [8], -7.94% (active); in experiment [9], 32.2%.

For `Cc1ccc(-n2c(/C=C3\C(=O)Nc4ccccc43)ccc2CO)cc1`, the growth is 81% in [1]; 79.8% in experiment [2]; 88.2% in experiment [3]; 65% in [4]; 118% in experiment [5]; 76.5% in experiment [6]. The growth in [7] was 55.9%; in experiment [8], 47%; in experiment [9], 43.8%.

In the case of `CS(=O)(=O)Nc1cc(-c2ccc3ncc(C#N)c(NCc4ccccc4)c3c2)cnc1Cl`, the growth in experiment [1] is -42.2% (active); in experiment [2], -20.1% (active); in experiment [3], 7.64% (active); in experiment [4], 1.63% (active); in [5], -25.2% (active); in [6] it was 5.99% (active). Also, the results for the growth in experiment [7], in experiment [8] and in [9] were -27.7% (active), -57.2% (active) and -25.6% (active), respectively.

As to `CNC(=O)c1c(NC(=O)c2cccc(C(F)(F)F)c2F)sc2c1CCC(=O)C2`, the growth in experiment [1] is 8.04% (active); in [2] it was 13.1%; in experiment [3], 10%; in [4], -29.2% (active); in experiment [5], 34.6%; in experiment [6] it was 4.75% (active). For the same compound, the growth in [7] was -30.6% (active); in experiment [8], -1.35% (active); in experiment [9], 7.37% (active).

For the compound `Oc1[nH]c2ccccc2c1Nn1c(N=N/C=c2/ccc3c(c2)C=NN=3)n[nH]c1=S`, the growth is 104% in [1]; 64.2% in experiment [2]; 93.9% in experiment [3]; 74.8% in [4]; 165% in experiment [5]; 96.8% in experiment [6]. Further, the growth in [7] is 82.8%; in experiment [8], 82.9%; in experiment [9], 103%.

For `C#Cc1ccc(C(=O)NCc2ccc(/C=C/C(=O)c3nccn3C)cc2)cc1`, the growth was 87% in experiment [1]; 36.4% in experiment [2]; 14.8% in experiment [3]; 29.3% in experiment [4]; 45.1% in [5]; 21.6% in experiment [6]. Further, the growth is 43.2% in [7], 38.1% in [8] and 1.15% (active) in experiment [9].

On to `C=C(C)[C@@H]1CC[C@]2(C(=O)NCCCCCN(CCC#N)CCC#N)CC[C@]3(C)[C@H](CC[C@@H]4[C@@]5(C)CCC(=O)C(C)(C)[C@@H]5CC[C@]43C)[C@@H]12`, for which the growth in [1] is 106%; in experiment [2], 75.2%; in experiment [3], 89.3%; in experiment [4], 71.6%; in [5], 74.7%; in experiment [6] it was 98.7%. Further, the growth was 61.1% in experiment [7], 48.9% in experiment [8] and 92% in [9].

Take `COc1cc(-c2nn(C(C)(C)C)cc2-c2ccnc(NCCCNS(=O)(=O)c3cccc(F)c3)n2)ccc1Cl`: the growth in [1] was 85.8%; in [2], 40.6%; in experiment [3] it was 58.6%; in [4], 42.9%; in experiment [5], 68.2%; in [6], 83.4%. The growth in experiment [7] is 25.7%; in [8] it was 34.4%; in experiment [9] it was 44%.

Consider `CC(C)(O)c1cncc(-c2ccc3ncnc(NCc4ccccc4)c3c2)c1`, for which the growth in [1] is 107%; in experiment [2], 32.7%; in experiment [3], 57.6%; in experiment [4], 37.1%; in experiment [5] it was 42.8%; in experiment [6], 66.4%. In addition, the growth was 42.6% in experiment [7], 5.8% (active) in experiment [8] and 98.6% in experiment [9].

In the case of `COc1ccc([C@H]2c3[nH]c4ccccc4c3C[C@H]3C(=O)N(C4CCN(Cc5c(Cl)cccc5Cl)CC4)CC(=O)N23)c(OC)c1`, the growth is 103% in [1]; 86.2% in [2]; 91% in experiment [3]; 53.7% in [4]; 110% in experiment [5]; 86.8% in experiment [6]. In addition, the growth in [7] was 73.4%; in experiment [8], 128%; in [9] it was 86.2%.
